An excerpt weighted towards active compounds, which were near 3.1% of everything screened.
esBAF inh: Bmi1 luciferase reporter increase in mESCs, primary screen, esBAF inhibitor project, mouse ES cells, Bmi1 luciferase knock-in, single point. 24 h; 100% = twice the neutral-well signal. reporter increase, % at 12.5 µM. 350,000 compounds, 2% hits. AID 602393, 2012; in the data active = activation above about 40%; inconclusive = no clear call, values can overlap the other calls;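 also: 0% = median of the plate's neutral control wells and 100% = double that signal; a rise in the Bmi1 reporter signal indicates esBAF inhibition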
C2C12 statin: suppressors of statin myotoxicity in C2C12 myotubes, primary screen, cell-based, single point, plate reader | C2C12 myotubes + simvastatin, ATP luminescence, 48 h; scaled: DMSO 0, geranylgeraniol control 100 | rescue of ATP level, % at 7.49 µM | 330,000 compounds, 0.78% hits;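 active = mean ATP rescue above about 67%, or every replicate alone reaching that limit, limit read from the data, passing the limit was not always enough; inconclusive = no clear call, values can overlap the other calls; inactive = mean under the limit and some replicate under it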;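 also: myotubes were challenged with 10 µM simvastatin during compound exposure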
Wnt act: Wnt/beta-catenin pathway activators, primary screen, cell-based, plate reader, single point; activation, % at 9.35 µM; AID 743398, 2014; Wnt/beta-catenin reporter cell assay, activator; 300,000 compounds, 1.2% hits; in the data active = activation above about 30%, passing the limit was not always enough; inconclusive = no clear call, values can overlap the other calls;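 also: 0% = neutral control wells and 100% = positive control wells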
Rtt109 Vps75: inhibitors of C. albicans Rtt109/Vps75 HAT, primary screen, biochemical, ThioGlo CoA-SH fluorescence, plate reader; inhibition, % at 34.9 µM; 330,000 compounds, 0.16% hits; purified Rtt109/Vps75, 4 h; Histone acetyltransferase RTT109 (Candida albicans (strain SC5314 / ATCC MYA-2876)), …;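 active = inhibition of at least 50% in every replicate; inconclusive = best replicate reaches 50% inhibition but some replicates fall short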
Target sequence (Q5AAJ8 whole entry, looked up): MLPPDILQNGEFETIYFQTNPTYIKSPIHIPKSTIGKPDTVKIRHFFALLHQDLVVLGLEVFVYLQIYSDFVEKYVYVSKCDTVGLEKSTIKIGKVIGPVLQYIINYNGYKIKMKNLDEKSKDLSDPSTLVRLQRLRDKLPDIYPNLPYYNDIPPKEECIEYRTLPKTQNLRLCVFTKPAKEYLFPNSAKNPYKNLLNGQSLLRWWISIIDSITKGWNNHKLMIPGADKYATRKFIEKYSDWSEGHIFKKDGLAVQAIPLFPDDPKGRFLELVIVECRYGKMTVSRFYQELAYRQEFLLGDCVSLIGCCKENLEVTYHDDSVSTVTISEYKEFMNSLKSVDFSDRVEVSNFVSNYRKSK
MITF TRPM1 HTS: activators of MITF-driven TRPM1 promoter reporter, primary screen, cell-based, SK-MEL-5, luciferase, single point; SK-MEL-5 TRPM1-promoter luciferase, 24 h; % of positive control, neutral wells = 0; activation, % at 12.5 µM; 300,000 compounds, 0.75% hits; AID 588334, 2011;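 active = mean activation of at least 80% with every replicate also reaching 80%; inconclusive = mean reaches 80% but some replicate falls short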;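 also: 0% = neutral control wells and 100% = parthenolide positive control wells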
* marks the source's active call; other numbers are inactive results.

For COc1ccc2sc(NC(C)=O)nc2c1 the results were esBAF inh 27.0, C2C12 statin -0.5, Wnt act 48.0*, Rtt109 Vps75 2.1 and MITF TRPM1 HTS 54.5.
For CCN(CC)S(=O)(=O)c1cccc(C(=O)NC(C(=O)NC2=NCCS2)C(C)C)c1 (configuration not stated) the results were esBAF inh 2.9, C2C12 statin 80.9*, Rtt109 Vps75 -8.3 and MITF TRPM1 HTS 18.4.
`CCNC(=O)Nc1ccc2c(c1)C(=O)N(C)[C@H]1CC[C@@H](CC(=O)Nc3ccccc3)O[C@@H]1CO2` gave esBAF inh -5.1 and C2C12 statin 3.8.
Screening COc1ccccc1-c1nc(-c2ccc(C)nc2OC)no1 returned esBAF inh 68.7*, C2C12 statin -8.2, Wnt act 61.2* and Rtt109 Vps75 3.5.
`CCOC(=O)c1sc2nc3n(c(=O)c2c1C)CCCCC3` gave esBAF inh 68.1*, C2C12 statin -6.8, Rtt109 Vps75 4.8 and MITF TRPM1 HTS inconclusive.
Screening O=C(Nc1cccc2ccccc12)N1CC=C(c2ccccc2)CC1 returned esBAF inh 6.2, C2C12 statin 6.1, Rtt109 Vps75 1.2 and MITF TRPM1 HTS -7.5.
Cc1cc(C(=O)COC(=O)c2cccc(S(=O)(=O)N(C)C)c2)c(C)n1CC1CCCO1 (configuration not stated) was read as C2C12 statin 1.4, Wnt act 36.9*, Rtt109 Vps75 -3.3 and MITF TRPM1 HTS inconclusive.
Screening O=c1oc(-c2cccs2)nc2scc(-c3cccs3)c12 returned esBAF inh 63.5*, Wnt act 11.3 and Rtt109 Vps75 -11.3.
`Cc1nc2c(nc1C)C(=O)c1ccccc1C2=O` gave Wnt act -3.5 and Rtt109 Vps75 1.4.
Cc1ccc(-c2noc(-c3cccs3)n2)cc1 was read as esBAF inh -29.6, C2C12 statin 2.2, Wnt act 24.9, Rtt109 Vps75 -0.7 and MITF TRPM1 HTS 16.9.
`Cc1cccc(N=c2oc3cc(O)ccc3cc2C(N)=O)c1` gave esBAF inh 57.8*, C2C12 statin 118.3*, Wnt act 40.1*, Rtt109 Vps75 9.4 and MITF TRPM1 HTS 41.3.
C[C@@H]1CN([C@@H](C)CO)S(=O)(=O)c2ccc(-c3ccncc3)cc2O[C@@H]1CN(C)C(=O)Nc1ccc(C(F)(F)F)cc1 was read as esBAF inh -5.6 and C2C12 statin -15.5.
For Clc1ccc(-c2nnc(CCc3ccccc3)o2)c(Cl)c1 the results were esBAF inh 59.8*, C2C12 statin 0.1, Wnt act 19.5, Rtt109 Vps75 2.3 and MITF TRPM1 HTS inconclusive.
O=C(CSc1ccc2c(c1)OCCO2)Nc1ccc(Br)cc1 was read as esBAF inh 4.9, C2C12 statin 102.1*, Wnt act -4.6, Rtt109 Vps75 -6.2 and MITF TRPM1 HTS -1.0.
For Cc1ccc(-n2ncc3c(=O)n(CC(=O)NCC4CCCO4)cnc32)cc1 (configuration not stated) the results were esBAF inh 7.2, C2C12 statin 8.8, Rtt109 Vps75 -4.8 and MITF TRPM1 HTS -0.4.
`O=C(Nc1ccccc1O)c1cc2cc(Br)ccc2oc1=O` gave esBAF inh 20.4, C2C12 statin 4.9, Wnt act inconclusive, Rtt109 Vps75 8.6 and MITF TRPM1 HTS 100.5*.
`CCCCCCC(=O)N(O)C1CC(=O)N(c2ccc(Cl)cc2)C1=O` (configuration not stated) gave Wnt act 51.8* and Rtt109 Vps75 -4.0.
`CCCNC(=O)N1C[C@@H](C)[C@@H](OC)CN(C)C(=O)c2cc(NC(=O)C3CCC3)ccc2OC[C@@H]1C` gave esBAF inh -6.0 and C2C12 statin 11.5.
For COc1ccc2sc(NC(=O)CC(C)C)nc2c1 the results were esBAF inh 39.8, C2C12 statin -20.6, Wnt act 57.5*, Rtt109 Vps75 -3.4 and MITF TRPM1 HTS inconclusive.
For O=C(NC1CCCC1)C(c1ccsc1)N(Cc1ccco1)C(=O)Cc1cccs1 (configuration not stated) the results were esBAF inh -0.8, C2C12 statin 118.1*, Rtt109 Vps75 -1.7 and MITF TRPM1 HTS 5.1.
